# Assay outcomes: PubChem, National Center for Advancing Translational Sciences (NCATS)
# Compounds with a hit are over-represented: about 3.5% of the library has one in this group of screens.
# Tau fluor counter – counter-screen for tau fibril formation inhibitors; tau K18 P301L Alexa594 fluorescence, heparin fibrillization; Potency, µM (top dose mostly 57.7 µM), for inactives: at the highest dose activity change, negative = decrease; 0.93% of 280,000 active; also: nearly all actives have a fitted effect of over 55% in size
#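 Human tau K18 P301L (15 uM unlabeled, 0.24 uM Alexa 594-labeled) in 100 mM sodium acetate pH 7 with 20 uM heparin, 6 hr at 37 C. ThT 30 uM added, 1 hr ambient; Alexa 594 FP and total fluorescence read at 555/632 nm.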
# Tau ThT inhib – tau fibrillization inhibition (ThT binding) | P10636 | AID 1460 | Potency, µM (series often up to 57.4 µM), for inactives: at the top dose activity, negative = inhibition, usual class: inhibitors | 2.1% of 270,000 active | recombinant tau K18 P301L (four-repeat tau fragment), heparin-induced fibrillization, ThT fluorescence; also: nearly all actives have a fitted effect of over 55% in size
# Target sequence (P10636 561-689 P618L limits assumed): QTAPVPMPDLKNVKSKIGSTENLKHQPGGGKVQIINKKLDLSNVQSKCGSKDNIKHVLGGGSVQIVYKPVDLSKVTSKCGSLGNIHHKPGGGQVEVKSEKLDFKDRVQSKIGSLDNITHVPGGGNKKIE
#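 Tau K18 P301L fragment (15 uM unlabeled plus 0.24 uM Alexa 594-labeled) in 100 mM sodium acetate pH 7 with compound, fibrillization induced by 20 uM heparin for 6 hr at 37 C. Thioflavin T (30 uM) added, fluorescence read after 1 hr (ex 450, em 510 nm).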
# JMJD2E inh – blocks human JMJD2E demethylase activity; AID 2147; B2RXH2; 1.6% of 230,000 active; JMJD2E catalytic domain, FDH-coupled NADH fluorescence (FDH is formaldehyde dehydrogenase); Potency, µM (series often up to 57.1 µM), for the others: at the highest dose activity change, negative = inhibition, usual class: inhibitors; active = well fitted inhibition curve with a large enough effect, not every such curve was filed as active; inconclusive = small, poorly fitted or top-dose-only effect, or another doubt; inactive = no such curve, though single readings can be large or run the other way;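 also: 0% = wells with enzyme and -100% = buffer wells without enzyme; nearly all actives have a fitted effect of over 50% in size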
# Target sequence (B2RXH2 1-337 limits assumed): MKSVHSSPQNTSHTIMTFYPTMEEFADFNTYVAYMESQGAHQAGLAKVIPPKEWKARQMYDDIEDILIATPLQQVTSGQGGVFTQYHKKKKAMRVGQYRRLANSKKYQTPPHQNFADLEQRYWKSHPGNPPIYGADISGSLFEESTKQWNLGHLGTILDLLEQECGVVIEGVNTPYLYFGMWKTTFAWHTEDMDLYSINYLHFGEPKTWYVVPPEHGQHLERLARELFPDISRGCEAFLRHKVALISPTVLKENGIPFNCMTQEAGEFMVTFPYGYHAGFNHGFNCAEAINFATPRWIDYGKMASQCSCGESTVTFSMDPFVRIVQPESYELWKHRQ
# Tau FP inhib – tau fibrillization inhibition (FP). K18 P301L tau heparin fibrillization, Alexa594 FP, 6 h. Potency, µM (highest dose often 57.7 µM), inactives show at the highest dose activity, negative = inhibition, hits mostly inhibitors. 0.39% of 280,000 active. AID 1468; also: nearly all actives have a fitted effect of over 55% in size
#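 Compound effects on tau fibrillization are measured by Alexa 594 fluorescence polarization (ex 555, em 632 nm). K18 P301L tau is used at 15 uM with 0.24 uM labeled tracer, and 20 uM heparin induces aggregation over 6 hr at 37 C.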
# TexasRed fluor – counter-screen for TRb-SRC2 inhibitors: fluorescence interference; TRb/SRC2 Texas Red total fluorescence interference; Potency, µM (doses to about 106 µM), for the others: at the top dose fluorescence change, negative = quenching; 0.29% of 280,000 active; active = well fitted curve in either direction with a large enough effect; inconclusive = small, poorly fitted or top-dose-only effect
#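 Human TRβ ligand-binding domain (0.6 uM) and Texas Red SRC2 peptide (20 nM) in Tris buffer with 1 uM T3 and 5% DMSO were incubated with pinned compound for 5 hr at ambient temperature. Total fluorescence was computed as S + 2P (555/632 nm).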
# TRb-SRC2 inh – TRbeta-SRC2 interaction inhibition. Potency, µM (series often up to 106 µM), for inactives: at the highest dose activity change, negative = inhibition, hits mostly inhibitors. TRbeta-SRC2 peptide binding, fluorescence polarization; receptor liganded with 1 µM T3. 0.065% of 280,000 active;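 also: plate controls were bound peptide for no effect and peptide without receptor for full effect; nearly all actives have a fitted effect of over 50% in size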
#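 TRb LBD 0.6 uM + Texas Red SRC2 peptide 20 nM, 1 uM T3, Tris buffer w/ 5% DMSO; compound pinned, 5 h RT; FP read ex 555/em 632; normalized to unbound and bound controls.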
# Numbers without * were called inactive; ? = inconclusive; / = no result shown; ! = not active in a repeat; [ ] = dose if it differs, or a comment. Unless noted, calls follow the shape of the dose curve; as a rule, active = well fitted curve in the direction sought with a large enough effect; inconclusive = small, poorly fitted or top-dose-only effect, or another doubt; inactive = no such curve, though single readings can be large; an effect the other way counts as inactive or inconclusive. Unless noted, % is scaled to controls: 0 for no effect and ±100 for the full control effect; potency is read from the fitted curve at half-maximal effect.
SMILES,Tau fluor counter,Tau ThT inhib,JMJD2E inh,Tau FP inhib,TexasRed fluor,TRb-SRC2 inh
CCCCC/C=C\C/C=C\C/C=C\C/C=C\CCCCCC(=O)NCCc1ccc(O)c(O)c1,-22.0%,-17.1%,-1.8%,16.9%,-1.1%,-5.2%
CCOC(=O)N1CC=C2C(C#N)=C(N)C(C#N)(C#N)[C@H](c3ccsc3)[C@H]2C1,-11.7%,?,60.6%,?,0.3%,-14.1%
Cc1cc(NC(=O)Nc2cccc([N+](=O)[O-])c2)no1,-14.6%,-4.0%,-19.5%,1.6%,-4.5%,-5.8%
CNC(=O)NC(=O)CSc1ncc(C(F)(F)F)cc1Cl,2.1%,-1.2%,-2.5%,-2.1%,3.3%,7.3%
O=C(Cc1cc(=O)[nH][nH]1)N/N=C/c1cccc(Cl)c1Cl,?,?,3.98µM*!,?,-3.4%,2.5%
Cc1ccc(C)c(NC(=S)Nc2cccc3cnccc23)c1,-13.7%,?,28.2µM*,?,-2.7%,0.6%
COc1ccc(C(=O)/C=C/Nc2ccc([N+](=O)[O-])cc2C)cc1OC,?,1.58µM*,1.0%,?,1.5%,-5.8%
CCCn1nc(C(=O)Nc2nc3ccccc3[nH]2)c2ccccc2c1=O,7.2%,-10.9%,-10.1%,3.1%,-4.0%,6.0%
Cc1nn(Cc2c(Cl)cccc2Cl)c(Cl)c1/C=N/NC(=O)c1cccnc1,-7.0%,-8.3%,-13.8%,0.7%,-2.2%[53 µM],5.7%[53 µM]
Cc1nc(Nc2ccc(Cl)cc2)cc(-c2ccccc2)n1,12.6µM*[quencher],21.1%,/,28.2µM*,7.6%,2.0%
Cc1cc(N=NC(=O)c2ccccc2O)c2ccccc2c1O,?,14.1µM*,-7.2%,?,-8.6%,-4.6%
COc1ccc(CCNC(=O)c2c(O)nc3ccccn3c2=O)cc1OC,-4.4%,-5.8%,/,-1.4%,-25.4%,-2.6%
Cc1cc(C)cc(N=Cc2[nH]c3ccc(Br)c(Cl)c3c2O)c1,?,?,1.5%,7.1%,2.6%,4.6%
Cc1ccccc1NC(=O)c1ccc2c(c1)c(C)c(C)n2Cc1ccccc1,-7.1%,-5.0%,/,2.5%,0.8%,6.5%
CCN1C/C(=C/c2ccc(OC)c(O)c2)C(=O)/C(=C/c2ccc(OC)c(O)c2)C1,-27.6%,14.1µM*,-6.5%,?,-2.0%,-1.3%
CCCOc1ccc(NC(=O)CC2C(=O)N(c3ccc(C)cc3)C(=O)N2CCc2ccncc2)cc1 (configuration not stated),-29.1%,-15.2%,/,3.9%,-3.8%,3.1%
CCCCn1c(N)c(N(CC)C(=O)c2cc(OC)cc(OC)c2)c(=O)[nH]c1=O,-6.2%,-7.1%,-2.1%,-2.8%,-7.4%,-5.6%
COc1ccc2c(c1)Cc1sc(NC(=O)c3cccc(C)c3)nc1-2,15.8µM*[quencher],12.6µM*,/,-18.3%,?,2.0%
COc1cccc(/C=C2\C(=O)C(=O)c3ccccc32)c1,-24.7%,12.6µM*,-7.5%,2.2%,-5.4%,-1.8%
O=C(NCc1ccco1)c1cccn2c(=O)c3cc4ccccc4cc3nc12,-7.6%,2.82µM*,-30.0%,0.1%,-11.9%,-9.6%
Cc1nc2ccc(Cc3ccc4nc(C)[nH]c4c3)cc2[nH]1,-2.0%,-4.5%,9.8%,-8.3%,-1.5%,-7.9%
Nc1sc2c(c1C(=O)NC1CCS(=O)(=O)C1)CCCC2 (configuration not stated),?,31.6µM*,28.2µM*,?,-2.3%,0.8%
O=C(COn1nnc2ccc(Cl)cc21)NCc1ccccc1,-5.8%,-1.9%,13.0%,4.1%,-3.5%,7.1%
COc1ccc([C@@H]2CC(=O)c3c(O)cc(O)cc3O2)cc1O,-8.8%,-15.4%,5.3%,-4.0%,-0.2%,-10.0%
C=CCc1ccccc1OCC(O)CN1CCN(c2ccccc2)CC1 (configuration not stated),-21.6%,?,/,11.1%,1.58µM*[quencher],?
SMILES,Tau fluor counter,Tau ThT inhib,JMJD2E inh,Tau FP inhib,TexasRed fluor,TRb-SRC2 inh
Cc1cc(SCC(=O)N/N=C/c2ccc(O)c(O)c2)c(C)cc1Br,14.1µM*[quencher],?,?,18.0%,-2.7%,-0.4%
CCc1cc(=O)oc2cc(OCC(=O)OC)c(Cl)cc12,11.4%,7.0%,?,-1.1%,-3.5%,2.4%
COc1ccc(Cc2nnc(SCC(=O)NC3CCCC3)o2)cc1,0.2%,7.1%,5.5%,2.0%,-8.9%,5.3%
O=c1[nH]c2cc3ccccc3cc2nc1C(F)(F)F,-18.9%,?,5.6%,-12.5%,-1.1%,-11.4%
CCOC(=O)C1(CCc2ccccc2)CCN(C(=O)CCc2cnn(C)c2)CC1,-5.8%,-3.4%,12.5%,-2.7%,-2.6%,2.8%
O=C1C(N2CCOCC2)=C(n2nnc3ccccc32)C(=O)c2ccccc21,?,12.6µM*,?,?,-10.0%,?
CCOc1ccc(C(=O)c2ccc(O)c(O)c2O)cc1,?,22.4µM*,14.1µM*,?,-6.2%,-0.5%
CN1CC=C2C(C#N)=C(N)C(C#N)(C#N)C(c3ccsc3)C2C1 (configuration not stated),-18.3%,15.8µM*,?,?,7.7%,-7.9%
COC1=C(Nc2ccc(C)cc2)C(=O)c2ccccc2C1=O,?,8.91µM*,14.1µM*,?,-3.3%,-12.7%
COc1ccc(Cl)cc1NS(=O)(=O)c1c(C)[nH]c(=O)[nH]c1=O,?,28.2µM*,/,?,2.6%,-3.6%
CCOc1cccc(C(=O)c2ccc(O)c(O)c2O)c1,?,22.4µM*,10µM*,?,0.0%,5.2%
Cc1ccc(CNC(=O)[C@H](C)[C@H]2C[C@]2(C)[C@H](NC(=O)OCc2ccccc2)c2ccccc2)c(F)c1F,-10.3%,-8.8%,-3.4%,-2.4%,-1.1%,9.0%
O=C(Nc1cccc(Cl)c1)Nc1nccs1,?,-0.5%,6.6%,?,-1.2%,11.7%
CCCCCCCCCCCCCCCC(=O)NCCc1ccc(O)c(O)c1,-18.6%,-19.4%,-9.9%,12.0%,-1.9%,-4.0%
Cc1cccc(NC(=S)N=Nc2c(O)n(CN3CCOCC3)c3ccccc23)c1C,11.2µM*[quencher],?,10.3%,-4.6%,-1.1%,-1.2%
CCOC(=O)c1cnc2c(C)cc(C)cc2c1Nc1cccc(C(=O)O)c1,-2.9%,-16.8%,/,-2.6%,-21.4%,5.8%
CCOC(=O)c1c(C)[nH]c(N=Nc2cc(C(=O)O)cc(C(=O)O)c2)c1C,-4.9%,?,-8.8%,-0.9%,-4.9%,4.2%
Cc1nc(COC(=O)c2cc(O)c3ccccc3c2O)cs1,?,25.1µM*,?,?,-7.9%,1.0%
Cc1cc(C)n(CC(O)Cn2c3ccc(Br)cc3c3cc(Br)ccc32)c(=O)n1 (configuration not stated),-28.3%,-24.4%,-6.2%,-13.3%,0.0%,3.0%
O=C(CCCN1C(=O)/C(=C\c2ccccc2)SC1=S)Nc1ccc(O)cc1,14.1µM*[quencher],?,-14.8%,14.1%,-2.9%,2.9%
